Source: PubChem
This is a sample that favours compounds with a hit; in the whole collection about 1.4% have one here.
Cardio protect: protects H9c2 cardiomyocytes from peroxide injury; H2O2 injury protection, ATPLite, 2 h; protection from H2O2 cell death, % at 20 µM; 0.63% of 360,000 active;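 active = compounds giving at least 50% protection of heart cells from peroxide-induced death in the single-dose screen, raw or plate-pattern-corrected value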
Yeast superoxide: lowers age-related superoxide in aged yeast cells | AID 2690 | superoxide response (% of plate mean), % at 10 µM | S. cerevisiae aged cells, superoxide DHE fluorescence; stronger effect = lower value | 0.18% of 330,000 active;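 active = superoxide response under a set limit, about three screen SD below normal, cut at about 65% in these data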;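 also: yeast aged for seven days with compound at 30 °C before DHE staining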
HSV replic up: increases HSV replication in cells | HSV replication augmentation in cells, fold increase | maximum fold increase | 0.005% of 220,000 active; in the data active = maximum fold increase above about 1.5; tested in PC3 cells
p-CIP stab down: compounds decreasing mouse p/CIP protein stability. 0.01% of 290,000 active. decrease of EGFP signal, % at 10 µM. Q05BA5. F442A p/CIP-EGFP cells, EGFP fluorescence, 16 h. AID 1984;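 active = EGFP signal decrease of at least 30% at 10 µM or well 3 SD below plate mean, unless failing retest; inactive = the rest, including hits failing retest or dose response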
MIN6 prolif-1: MIN6 beta-cell proliferation induction; AID 2380; proliferation, % at 10 µM; MIN6 cells proliferation, ATPlite luminescence, 48 h; cells starved in 0.2% serum; 100% = growth in 10% serum; 0.29% of 330,000 active;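 active = compounds whose signal lies at least 3.5 SD above the mean of all wells on their plate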
V-ATPase pHluor: regulators of yeast V-ATPase proton transport; response, % at 10 µM; 0.37% of 350,000 active; AID 504577; S. cerevisiae, pHLuorin cytosolic pH fluorescence; in the data active = response mostly above about 7.3%, no sharp cut-off; inactive = mostly below about 5.4%; also: actives read high
MIN6 prolif-2: MIN6 beta-cell replication induction, confirmed; shares compounds with MIN6 prolif-1; AID 463095; MIN6 beta-cell proliferation, ATPlite luminescence, 48 h; cells kept in 0.2% serum; scaled between 0.2% and 10% serum; proliferation increase, % at 50 µM; 920 tested, under 10 active;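 active = proliferation increase above 40% at any of the four tested concentrations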
A number is an active result; i = inactive; nt = no result given.

SMILES	Cardio protect	Yeast superoxide	HSV replic up	p-CIP stab down	MIN6 prolif-1	V-ATPase pHluor	MIN6 prolif-2
CN(C)S(=O)(=O)c1cc([N+](=O)[O-])ccc1N1CCCCCC1	i	i	i	i	12	i	i
COc1ccc(OC)c(NC(=O)c2ccccc2NS(=O)(=O)c2cccc3cccnc23)c1	i	i	i	i	5.4	i	i
O=[N+]([O-])c1ccccc1C=NN1CCCCCC1	i	nt	nt	nt	nt	i	nt
COc1cc(C(=O)N/C(=C\c2cn(S(=O)(=O)N(C)C)c3ccccc23)C(=O)NCCCO)cc(OC)c1OC	i	i	i	i	8.6	i	i
Oc1ccc2ccccc2c1C=Nc1ccccc1Br	i	i	nt	i	i	i	nt
CCOc1ccccc1N1CCN(C(=O)c2ccc(OCC(=O)N3CCOCC3)c(OC)c2)CC1	i	i	nt	i	14	i	i
NC(=O)c1cc([N+](=O)[O-])c(Cl)cc1NCc1cccnc1	i	i	nt	nt	12.2	i	i
CC(C)C[C@H](NC(=O)NCc1ccc(Cl)cc1)C(=O)O	i	i	i	i	10	i	i
OC[C@@H]1CN(Cc2cccs2)C[C@H](n2cnc3c(N4CCCC4)ncnc32)O1	i	nt	nt	nt	nt	nt	nt
CC(Oc1cc2oc(=O)cc(-c3ccccc3)c2cc1Cl)C(=O)NCC1CCC(C(=O)O)CC1 (configuration not stated)	i	i	nt	i	i	i	nt
CN(C)c1ccc(C(=S)N2CCOCC2)cc1	i	i	i	i	9.0	i	i
CC(=O)c1ccc(N(CC(=O)NC2CCCCC2)C(=O)c2csnn2)cc1	i	i	nt	i	6.6	i	i
Nc1nc(N)nc(-c2cc(F)ccc2O)n1	i	i	nt	nt	13.5	i	i
COc1ccccc1N(CC(=O)NC(C)C)S(=O)(=O)c1cccs1	i	i	i	i	8.3	i	i
Cc1ccc(-n2ncc3c(SCC(=O)NNC(=O)C(C)C)ncnc32)cc1	i	i	nt	i	i	i	nt
CC(/C=N/NC(=O)c1nnn(-c2nonc2N)c1CN1CCCCC1)=C\c1ccccc1	i	i	nt	i	i	i	nt
Cc1ccc(C)c(N2CCN(C(=O)c3csc(C)c3C)CC2)c1	i	i	i	i	i	i	nt
O=C(O)CCc1ccc(-c2ccc(Cl)cc2)n1CC(=O)O	i	i	i	i	5.8	i	i
CCN(CC)c1cnn(C/C(=N\OC)c2ccc(Cl)cc2)c(=O)c1Br	i	i	i	i	7.5	i	i
CCC(=O)N1N=C(c2ccccc2)CC1c1ccc([N+](=O)[O-])cc1 (configuration not stated)	i	i	nt	i	7.3	i	i
O=C(COC(=O)Cn1cnc2ccccc21)Nc1cccc([N+](=O)[O-])c1	i	i	i	i	i	i	nt
Cc1cccc(-n2ncc3c(=O)[nH]c(SCC(=O)N4CC(=O)Nc5ccccc54)nc32)c1	i	i	nt	nt	11	i	i
COc1ccccc1/C=C/CN1CCC(Oc2cc(C(=O)NC3CC3)ccc2OC)CC1	i	i	nt	i	i	i	nt
Cc1c(NS(=O)(=O)c2cccc(C(=O)O)c2)c(=O)n(-c2ccccc2)n1C	i	i	nt	i	4.9	i	i
CC(Nc1c[nH]c(=O)[nH]c1=O)c1ccccc1 (configuration not stated)	i	i	nt	i	i	i	nt
SMILES	Cardio protect	Yeast superoxide	HSV replic up	p-CIP stab down	MIN6 prolif-1	V-ATPase pHluor	MIN6 prolif-2
O=c1cc(O)c2c(=O)n(Cc3ccccc3)c3ccccc3c2o1	i	i	i	i	i	i	nt
CC(C)CC1=NC(C(F)(F)F)(C(F)(F)F)c2c(n(CC(C)C)c(=O)[nH]c2=O)N1	i	i	i	i	6.6	i	i
COC(=O)N[C@H](CC(C)=O)c1ccccc1	nt	nt	i	i	12	nt	i
COCCn1c(=S)[nH]c2cc(C(=O)N3CCN(c4ccccc4OC)CC3)ccc2c1=O	i	i	i	i	i	i	nt
NC(COCc1ccccc1)c1csc(Nc2ccc(C(=O)c3ccccc3)cc2)n1 (configuration not stated)	i	nt	nt	nt	nt	nt	nt
Cc1cc(NC(=O)c2cnn3c(C(F)F)cc(C4CC4)nc23)no1	i	i	i	i	5.5	i	i
O=C(Cn1cnc2ccccc21)Nc1cccc([N+](=O)[O-])c1	i	i	i	i	8.2	i	i
O=C(CCC(=O)N1CCN(c2ccccc2F)CC1)c1ccc(F)cc1	i	i	i	i	i	i	nt
CC(C)CCNC(=O)CN1N=C(c2ccc(Cl)cc2)CCC1=O	i	i	nt	i	7.3	i	i
COc1ccc(C)cc1NC(=O)C(=O)NNC(=O)c1ccco1	i	i	i	i	i	i	nt
COC(=O)c1ccc(NC(=O)C2CCN(C(=O)Nc3ccccc3)CC2)cc1	i	i	nt	nt	i	i	nt
O=C(c1ccc(N2CCN(C(=O)c3ccc(F)c(F)c3)CC2)cc1)c1cccc(F)c1	i	i	nt	i	i	i	nt
CCOc1cc(/C=N/NC(N)=O)cc(Br)c1OCC(=O)Nc1ccccc1C	i	i	i	i	i	i	nt
O=C1NC2(CCCCC2)C(=O)N1c1ccc(Cl)cc1	i	i	nt	i	8.4	i	i
CN1CCC(N2CCN(C3CN(Cc4ccc(F)cc4)S(=O)(=O)C3)CC2)CC1 (configuration not stated)	i	nt	nt	nt	nt	nt	nt
CCOc1ccc(C(=O)OCC(=O)N2CC(C)OC(C)C2)cc1OCC (configuration not stated)	i	i	nt	i	i	i	nt
C=C(C)CSc1nnc(-c2cc(OC)c(OC)c(OC)c2)n1N	i	i	i	i	i	i	nt
Cc1nc(N)c(C#N)c(-c2ccc3c(c2)OCO3)c1C	i	i	nt	i	5.3	i	i
S=c1[nH]nc(CN2CCCCC2)n1Cc1ccccc1	i	i	i	i	8.0	i	i
COc1ccc(S(=O)(=O)Cc2ccc(C(=O)NCCc3cc(OC)ccc3OC)o2)cc1	i	i	i	i	7.5	i	i
COCCn1c(SCC(=O)c2ccccc2)nc2ccccc2c1=O	i	i	i	i	7.8	i	i
Cc1cc(C)n2nc(SCC(=O)Nc3ccccc3C)nc2n1	i	i	nt	i	i	i	nt
CC(C)OP(=O)(OC(C)C)C(O)c1cccc([N+](=O)[O-])c1 (configuration not stated)	i	i	i	i	i	i	nt
COc1nc(N)nc(N)c1NS(=O)(=O)c1ccc(C)cc1	i	i	nt	i	9.8	i	i
Cc1ccc(Cl)cc1NC(=O)C1CCCN1S(=O)(=O)c1ccc(-c2ccc(=O)[nH]n2)s1 (configuration not stated)	i	i	nt	i	i	i	nt
SMILES	Cardio protect	Yeast superoxide	HSV replic up	p-CIP stab down	MIN6 prolif-1	V-ATPase pHluor	MIN6 prolif-2
Cc1cc(C(=O)OCc2nc3ccccc3s2)c(C)o1	i	i	nt	i	8.7	i	i
CNCCCOc1cccc(OC(C)C)c1	i	i	nt	i	6.3	i	i
CCC(=O)Nc1cc(C(=O)O)ccc1Sc1ccc(C)cc1	i	i	i	i	7.5	i	i
CCOC(=O)c1cc[nH]c1CC(=O)NC	i	i	i	i	8.5	i	i
COc1ccccc1CNC(=O)c1cc(-c2cc(F)ccc2OC(C)C)n[nH]1	i	nt	nt	nt	nt	nt	nt
CCOc1ccc2[nH]c(=O)c(CN(Cc3ccco3)Cc3nnnn3Cc3ccccc3)cc2c1	i	i	i	i	i	i	nt
